Experimental data as given in PubChem BioAssay AID504534 (National Center for Advancing Translational Sciences (NCATS), 2011).
Results filed as inconclusive are left out. Entries that show only a call come without a potency. The source made the active and inactive calls. Calls follow the shape of the dose curve; as a rule, active = well fitted curve in the direction sought with a large enough effect; inconclusive = small, poorly fitted or top-dose-only effect, or another doubt; inactive = no such curve, though single readings can be large or run the other way.
Potency is read from the fitted curve at half-maximal effect.

Test: Secondary Assay for Inhibitors of Human Cdc-like kinase 4 (Clk4): HEK-293 Cell Viability Assay;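 also: cytotoxic hits lower the ATP light signal so activity reflects loss of viability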
Conditions: HEK-293 viability, ATP luminescence (CellTiter-Glo), 24/48 h; series mostly up to 46.1 µM
Procedure: NIH Molecular Libraries Probe Production Centers Network [MLPCN] NIH Chemical Genomics Center [NCGC] MLPCN Grant: 1R03MH084827-01 Assay Submitter (PI): Tom Misteli NCGC Assay Overview: Cytotoxicity of the active compounds in the Clk4 screens was assessed using the CellTiter-Glo Luminescent Cell Viability Assay kit (Promega, USA) in the HEK-293 (ATCC) cell line. CellTiter-Glo measures the intracellular ATP present in metabolically active cells using Ultra-Glo as the luciferase to detect ATP levels. In brief, the luciferase in the buffer catalyzes the oxidation of luciferin to oxyluciferin and light which is dependent on ATP. […] Wells treated with various concentrations of cycloheximide (Sigma) and DMSO, and wells with media alone were used as positive and negative controls, respectively. […] [1] http://www.promega.com/tbs/tb288/tb288.pdf
NCGC Assay Protocol Summary: HEK-293 cells were grown in a flask up to 80% confluence. Cells were trypsinized, washed, and resuspended in MEM Eagle + 10% FBS + 1% pen-strep media at a concentration of 120 cells/uL. Five uL/well of cell solution was dispensed into a 1536-well assay plates (Greiner, solid white medium-binding plates) with Aurora Discovery BioRAPTR Flying Reagent Dispenser (FRD; Beckton-Dickenson). Cells were pre-incubated at 37 degree Celsius, 5% CO2 for four hours. Compound and control solutions (23nL) were then transferred to the assay plate using the Kalypsys 1536-pin tool. Assay plates were re- incubated at 37 degree Celsius, 5% CO2. After 24 or 48 hours, five uL of CellTiter Glo detection reagent was added. Luminescence signal was read with Perkin Elmer ViewLux plate reader after 30 min room temperature incubation.
In the case of `CCCNc1ncnc2ccc(-c3ccc4c(c3)OCO4)cc12`, the Potency is reported as “inactive”. For `CCOC(=O)c1ccc(-c2ccc3ncnc(NCCc4cnc[nH]4)c3c2)o1`, the Potency was “inactive”. In the case of `CCOC(=O)c1ccoc1-c1ccc2ncnc(NCc3ncc[nH]3)c2c1`, the Potency is reported as “inactive”. With `c1nc(NCC2CCCO2)c2ccc(-c3ccc4c(c3)OCO4)cc2n1` (stereo not given) the Potency was “inactive”. With `Cc1nc(CNc2ncnc3ccc(-c4ccoc4)cc23)cs1` the Potency was “inactive”. For `CN1CCN(c2ncc3nc(-c4cn(C)c5ccccc45)c(=O)n(Cc4cccs4)c3n2)CC1`, the Potency was 8.88 µM (active). In the case of `Cc1csc(CNc2ncnc3cc(-c4ccc5c(c4)OCO5)ccc23)n1`, the Potency is reported as “inactive”. With `Cc1nc(C)c(-c2ccc3ncnc(NCCc4cnc[nH]4)c3c2)s1` the Potency was “inactive”. For `CN(Cc1ncc[nH]1)c1ncnc2ccc(-c3ccc4c(c3)OCO4)cc12`, the Potency was “inactive”. In the case of `Cc1occc1-c1ccc2ncnc(NCCc3cnc[nH]3)c2c1`, the Potency is reported as “inactive”. In the case of `c1nc(NCC2CCOC2)c2cc(-c3ccc4c(c3)OCO4)ccc2n1` (stereo not given), the Potency is reported as “inactive”. With `Cc1occc1CNc1ncnc2ccc(-c3ccc4c(c3)OCO4)cc12` the Potency was “inactive”. In the case of `Cc1cccc(CNc2ncnc3ccc(-c4ccc5c(c4)OCCO5)cc23)c1`, the Potency is reported as “inactive”. With `CC(O)c1ccc(-c2ccc3ncnc(NCCc4cnc[nH]4)c3c2)o1` (stereo not given) the Potency was “inactive”. For `Cc1csc(CNc2ncnc3ccc(-c4cccc(Cl)c4)cc23)c1`, the Potency was “inactive”. With `c1nc(NCCc2cnc[nH]2)c2ccc(-c3ccc4c(c3)OCO4)cc2n1` the Potency was “inactive”. For `Cc1ccc(CN(C)c2ncnc3ccc(-c4ccc(CO)n4C)cc23)o1`, the Potency was “inactive”. In the case of `COc1cccc(-c2ccc3ncnc(NCc4cccc(F)c4)c3c2)c1`, the Potency is reported as “inactive”. In the case of `Cc1nc(CN(C)c2ncnc3ccc(-c4ccc5c(c4)OCO5)cc23)cs1`, the Potency is reported as 28.1 µM (active). With `CN(CC(=O)O)c1ncnc2ccc(-c3ccc4c(c3)OCO4)cc12` the Potency was “inactive”. With `c1nc(N2CCOCC2)c2cc(-c3ccc4c(c3)OCO4)ccc2n1` the Potency was “inactive”. For `c1nc(NCCc2cnc[nH]2)c2cc(-c3ccoc3)ccc2n1`, the Potency was “inactive”. In the case of `CN(CC1CCCO1)c1ncnc2ccc(-c3ccc4c(c3)OCO4)cc12` (stereo not given), the Potency is reported as “inactive”. With `CCOC(=O)c1ccoc1-c1ccc2ncnc(NCc3csc(C)n3)c2c1` the Potency was “inactive”. In the case of `CCOC(=O)c1ccc(-c2ccc3ncnc(NCc4cccs4)c3c2)o1`, the Potency is reported as “inactive”. With `c1coc(CNc2ncnc3ccc(-c4ccc5c(c4)OCO5)cc23)c1` the Potency was “inactive”. With `Cn1ccc2cc(-c3ccc4ncnc(NCc5cccs5)c4c3)ccc21` the Potency was “inactive”. For `Cc1cccc(CNc2ncnc3ccc(-c4ccoc4)cc23)c1`, the Potency was “inactive”. In the case of `O=C(O)c1ccc(-c2ccc3ncnc(NCc4nccs4)c3c2)o1`, the Potency is reported as “inactive”. In the case of `Cc1csc(CNc2ncnc3ccc(-c4ccoc4)cc23)c1`, the Potency is reported as “inactive”. With `CCn1cnc(CCN(C)c2ncnc3ccc(-c4ccc5c(c4)OCO5)cc23)c1` the Potency was “inactive”. In the case of `Cc1ccsc1CN(C)c1ncnc2ccc(-c3ccc([C@@H](C)O)o3)cc12`, the Potency is reported as “inactive”. With `Cc1cccc(CNc2ncnc3ccc(-c4ccccc4Cl)cc23)c1` the Potency was “inactive”. In the case of `Cc1nc(CNc2ncnc3ccc(-c4ccoc4C)cc23)cs1`, the Potency is reported as “inactive”. For `COc1cccc(-c2ccc3ncnc(NCc4ccc5c(c4)OCO5)c3c2)c1`, the Potency was “inactive”. For `c1cncc(CNc2ncnc3ccc(-c4ccc5c(c4)OCCO5)cc23)c1`, the Potency was “inactive”. In the case of `Clc1cccc(-c2ccc3ncnc(NCc4cccnc4)c3c2)c1`, the Potency is reported as “inactive”. For `Cc1ccc(CNc2ncnc3ccc(-c4ccc(C(=O)O)o4)cc23)o1`, the Potency was “inactive”. With `Clc1ccccc1-c1ccc2ncnc(NCc3cccnc3)c2c1` the Potency was “inactive”. With `COc1cccc(-c2ccc3ncnc(NCc4cccs4)c3c2)c1` the Potency was “inactive”.
